Laboratory results from the supplement of paper PMC6992640.
± gives the standard deviation of the averaged measurements.

Key:
Assay in all cases: cell viability (% of vehicle); higher = less cytotoxic
Conditions in all cases: 10 µM; 72 h
HCI01 = test system: HCI01 (cells of a triple-negative basal-like breast cancer xenograft)
HCI03 = test system: HCI03 (cells of an ER-positive luminal breast cancer xenograft)
HCI09 = test system: HCI09 (cells of a triple-negative luminal androgen receptor type breast cancer xenograft)
HCI11 = test system: HCI11 (cells of an ER-positive luminal breast cancer xenograft)
HCI13 = test system: HCI13 (cells of an ER-positive luminal breast cancer xenograft)
HCI16 = test system: HCI16 (cells of a triple-negative basal-like breast cancer xenograft)
UCD52 = test system: UCD52 (cells of a triple-negative basal-like breast cancer xenograft)
WHIM2 = test system: WHIM2 (cells of a triple-negative basal-like breast cancer xenograft)
WHIM30 = test system: WHIM30 (cells of a triple-negative basal-like breast cancer xenograft)
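Note: PDX cells carrying CMV promoter-driven luciferase, viability read as total photon flux per second by IVIS imaging following D-luciferin, vehicle control 0.1% DMSO.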

| Compound | cell viability (HCI01) | cell viability (HCI03) | cell viability (HCI09) | cell viability (HCI11) | cell viability (HCI13) | cell viability (HCI16) | cell viability (UCD52) | cell viability (WHIM2) | cell viability (WHIM30) |
| --- | --- | --- | --- | --- | --- | --- | --- | --- | --- |
| Nc1nc(=O)c2ncn(COCCO)c2[nH]1 [Acyclovir] | 103 ± 7.2 | 107 | 55.9 ± 49 | 113 | 154 ± 13 | 87.8 | 91.1 ± 11 | 96 ± 2.8 | 108 ± 19 |
| COc1ccc2c(c1)C(=O)N(CCc1ccc(S(=O)(=O)NC(=O)NC3CCCCC3)cc1)C(=O)C2(C)C [Gliquidone] | 89.2 ± 83 | 109 | 68.4 ± 19 | 91.4 | 94.6 ± 23 | 142 | 93.5 ± 11 | 130 ± 20 | 137 ± 19 |
| Cc1cc2c(s1)=Nc1ccccc1NC=2N1CCN(C)CC1 [Olanzapine] | 90.18 ± 0.87 | 107 | 105 ± 2.8 | 88.7 | 88.6 ± 14 | 112 | 87.7 ± 4.5 | 90.9 ± 8.5 | 107 ± 16 |
| CCOc1cc(CC(=O)NC(CC(C)C)c2ccccc2N2CCCCC2)ccc1C(=O)O (stereo unspecified) [Repaglinide] | 88 ± 1.1 | 131 | 117 ± 15 | 111 | 80.3 ± 12 | 118 | 80.672 ± 0.07 | 96.8 ± 5.5 | 126 ± 18 |
| CC(CCC(=O)O)C1CCC2C3C(O)CC4CC(O)CCC4(C)C3CCC12C (stereo unspecified) [Chenodeoxycholic Acid] | 114 ± 38 | 104 | 66 ± 10 | 103 | 41.5 ± 4.3 | 102 | 97.13 ± 0.54 | 115 ± 23 | 146 ± 3.2 |
| CC(C[N+](C)(C)C)OC(N)=O.[Cl-] (stereo unspecified) [Bethanechol chloride] | 86.3 ± 5.2 | 88 | 90.8 ± 12 | 82.5 | 104 ± 14 | 101 | 100 ± 5.9 | 105 ± 6.2 | 79.4 ± 1.9 |
| CCCC(=O)Nc1ccc(OCC(O)CNC(C)C)c(C(C)=O)c1.Cl (stereo unspecified) [Acebutolol HCl] | 125 ± 5.8 | 123 | 102 ± 22 | 106 | 76.3 ± 3.2 | 156 | 97.1 ± 7 | 98.7 ± 8.9 | 131.6 ± 0.063 |
| C[C@H](C(=O)O)c1ccc(-c2ccccc2)c(F)c1 [(S)-Flurbiprofen] | 109 ± 15 | 138 | 98.3 ± 21 | 78.6 | 98.7 ± 1.3 | 107 | 103 ± 2.4 | 103 ± 13 | 106 ± 5.7 |
| CC(C(=O)O)c1cccc(Oc2ccccc2)c1 (stereo unspecified) [Fenoprofen calcium hydrate] | 98.6 ± 19 | 104 | 94.2 ± 14 | 89 | 101 ± 6.6 | 120 | 85 ± 3.6 | 105 ± 1.2 | 139 ± 25 |
| CCCCCCOC(=O)N=C(N)c1ccc(NCc2nc3cc(C(=O)N(CCC(=O)OCC)c4ccccn4)ccc3n2C)cc1 | 94.2 ± 9.6 | 124 | 105 ± 7.4 | 111 | 118 ± 7.9 | 107 | 91.9 ± 7.3 | 107 ± 32 | 116 ± 11 |
| Nc1ccc(C(=O)[O-])c(O)c1.O.O.[Na+] [Sodium 4-Aminosalicylate] | 138 ± 21 | 157 | 108 ± 20 | 95.3 | 96.8 ± 13 | 143 | 77.7 ± 16 | 87.9 ± 20 | 92.3 ± 1.1 |
| CCc1nc(N)nc(N)c1-c1ccc(Cl)cc1 [Pyrimethamine] | 111 ± 6.4 | 129 | 81.6 ± 8.9 | 121 | 105 ± 12 | 109 | 75.2 ± 2.4 | 119 ± 4.7 | 104 ± 1.9 |
| CCOC(=O)n1ccn(C)c1=S [Carbimazole] | 90.9 ± 7.9 | 145 | 95 ± 11 | 93.4 | 66.4 ± 18 | 101 | 95.5 ± 7.5 | 104 ± 30 | 135 ± 11 |
| CC(O)C1C(=O)N2C(C(=O)O)=C(SC3CNC(C(=O)N(C)C)C3)C(C)C12.O.O.O (stereo unspecified) [Meropenem trihydrate] | 104 ± 8.7 | 81.8 | 127 ± 32 | 92.4 | 95 ± 0.96 | 96.2 | 89.6 ± 5.1 | 99.4 ± 7.5 | 78.309 ± 0.071 |
| COC(=O)C1=C(C)NC(C)=C(C(=O)OC)C1c1ccccc1[N+](=O)[O-] [Nifedipine] | 82.2 ± 18 | 130 | 66.9 ± 6.3 | 71.2 | 93.3 ± 14 | 111 | 92.25 ± 0.35 | 92.3 ± 17 | 110.7 ± 0.67 |
| CCC(C)n1ncn(-c2ccc(N3CCN(c4ccc(OCC5COC(Cn6cncn6)(c6ccc(Cl)cc6Cl)O5)cc4)CC3)cc2)c1=O (stereo unspecified) [Itraconazole] | 93.5 ± 38 | 81.2 | 56.7 ± 1.2 | 78.5 | 84.3 ± 4.1 | 129 | 68.6 ± 12 | 131 ± 17 | 94.7 ± 1.1 |
| COc1ccc2cc([C@H](C)C(=O)[O-])ccc2c1.[Na+] [Naproxen Sodium] | 83.6 ± 6.4 | 111 | 85.8 ± 14 | 106 | 124 ± 29 | 100 | 99.9 ± 3.1 | 102 ± 12 | 121 ± 22 |
| C=C1C(CO)C(O)CC1n1cnc2c(=O)nc(N)[nH]c21.O (stereo unspecified) [Entecavir Hydrate] | 110 ± 5.2 | 104 | 91.1 ± 4.7 | 99.5 | 82.7 ± 5.4 | 108 | 103 ± 13 | 81.3 ± 11 | 107 ± 9.8 |
| N#CC(=C1SCC(c2ccc(Cl)cc2Cl)S1)n1ccnc1 (stereo unspecified) [Luliconazole] | 131 ± 29 | 108 | 73.3 ± 15 | 90.6 | 70.2 ± 5.6 | 72.4 | 88.5 ± 4.3 | 97.1 ± 3.4 | 130 ± 7.6 |
| CNC(=O)c1ccc(N2C(=S)N(c3ccc(C#N)c(C(F)(F)F)c3)C(=O)C2(C)C)cc1F [MDV3100 (Enzalutamide)] | 115 ± 11 | 138 | 104.5 ± 0.14 | 96.1 | 94.3 ± 22 | 107 | 117 ± 6 | 97.9 ± 3.6 | 157 ± 1.9 |

| Compound | cell viability (HCI01) | cell viability (HCI03) | cell viability (HCI09) | cell viability (HCI11) | cell viability (HCI13) | cell viability (HCI16) | cell viability (UCD52) | cell viability (WHIM2) | cell viability (WHIM30) |
| --- | --- | --- | --- | --- | --- | --- | --- | --- | --- |
| CCOc1nc2cccc(C(=O)OCc3oc(=O)oc3C)c2n1Cc1ccc(-c2ccccc2-c2nc(=O)o[nH]2)cc1 [Azilsartan Medoxomil] | 100 ± 6.8 | 162 | 107 ± 2.2 | 94.2 | 106 ± 14 | 124 | 111 ± 8.7 | 106 ± 18 | 127 ± 2.7 |
| CCC(CC)C(NC(C)=O)C1C(N=C(N)N)CC(C(=O)O)C1O (stereo unspecified) [Peramivir] | 112 ± 9.2 | 110 | 91.2 ± 18 | 98 | 102 ± 20 | 78.9 | 81.6 ± 14 | 97.5 ± 6.7 | 136 ± 24 |
| O=C(NC(CO)C(O)c1ccc([N+](=O)[O-])cc1)C(Cl)Cl (stereo unspecified) [Chloramphenicol] | 109 ± 15 | 128 | 102 ± 12 | 86.1 | 81.3 ± 6.8 | 90.9 | 92.9 ± 3.5 | 106 ± 27 | 100 ± 18 |
| CN1CCC(=C2c3ccccc3C=Cc3ccccc32)CC1.Cl [Cyproheptadine hydrochloride] | 91 ± 16 | 115 | 83.3 ± 9 | 95.8 | 89.6 ± 1.1 | 90.1 | 79.8 ± 13 | 81.1 ± 14 | 116 ± 10 |
| C#CC1(OC(C)=O)CCC2C3CCC4=CC(OC(C)=O)CCC4C3CCC21C (stereo unspecified) [Ethynodiol diacetate] | 136 ± 22 | 118 | 86.3 ± 5.5 | 73.4 | 142 ± 16 | 136 | 84.9 ± 5.6 | 107 ± 17 | 112 ± 16 |
| NS(=O)(=O)c1cc(C(=O)O)c(NCc2ccco2)cc1Cl [Furosemide] | 108 ± 7.4 | 126 | 98.4 ± 8.6 | 105 | 89.1 ± 17 | 94.5 | 83.56 ± 0.16 | 98.3 ± 1.4 | 78.9 ± 6.2 |
| COc1cc(C)c(C=CC(C)=CC=CC(C)=CC(=O)O)c(C)c1C [Acitretin] | 113 ± 9.7 | 72.4 | 90.9 ± 14 | 86.5 | 83 ± 13 | 76.7 | 130 ± 8.7 | 90.5 ± 16 | 145 ± 42 |
| O=C(NCCO[N+](=O)[O-])c1cccnc1 [Nicorandil] | 81.9 ± 59 | 135 | 93.1 ± 9.9 | 89.3 | 151 ± 28 | 113 | 82.6 ± 8.1 | 120 ± 9.5 | 127 ± 5.8 |
| CCN(CCCc1ccccc1)CCCc1ccccc1.O=C(O)CC(O)(CC(=O)O)C(=O)O [Alverine Citrate] | 99.4 ± 3.5 | 95.5 | 104 ± 10 | 94.6 | 190 ± 4.8 | 118 | 59.9 ± 0.87 | 88.6 ± 4 | 102 ± 15 |
| CCCNC1CCc2nc(N)sc2C1 (stereo unspecified) [Pramipexole] | 122 ± 25 | 111 | 113 ± 5.7 | 110 | 163 ± 2.5 | 151 | 114 ± 20 | 101.5 ± 0.41 | 100 ± 12 |
| O=C(O)C=Cc1ccccc1 [Cinnamic acid] | 98.7 ± 32 | 108 | 96 ± 4.4 | 94.3 | 107 ± 15 | 121 | 98.4 ± 12 | 105 ± 15 | 117.9 ± 0.11 |
| CNC(=O)[C@H](Cc1ccccc1)NC(=O)[C@H](CC(C)C)[C@H](CSc1cccs1)C(=O)NO [Batimastat (BB-94)] | 94.3 ± 12 | 88.2 | 78.2 ± 20 | 95.3 | 127 ± 3.9 | 67 | 127 ± 16 | 72 ± 22 | 175 ± 0.83 |
| CC(C)NCC(O)c1ccc(O)c(O)c1.Cl (stereo unspecified) [Isoprenaline HCl] | 95.7 ± 15 | 108 | 87.2 ± 13 | 90.3 | 76.2 ± 2 | 122 | 91.9 ± 9.1 | 77.2 ± 5.8 | 113 ± 7.1 |
| CN1C2CCC1CC(OC(c1ccccc1)c1ccccc1)C2.CS(=O)(=O)O (stereo unspecified) [Benztropine mesylate] | 189 ± 60 | 108 | 110 ± 13 | 94 | 120 ± 14 | 125 | 80.4 ± 7.7 | 83.4 ± 12 | 141 ± 1.6 |
| CCOC(=O)C1=C[C@]2(CC)CCCN3CCc4c(n1c1ccccc41)[C@@H]32 [Vinpocetine] | 107 ± 21 | 108 | 94.4 ± 14 | 106 | 88.5 ± 11 | 112 | 110 ± 9 | 93.4 ± 7.8 | 125 ± 11 |
| CC(C)NCC(O)c1ccc(NS(C)(=O)=O)cc1.Cl (stereo unspecified) [Sotalol hydrochloride] | 102 ± 11 | 150 | 109 ± 2.9 | 111 | 126 ± 18 | 144 | 116 ± 4.6 | 110 ± 5.1 | 118 ± 2.6 |
| CN(C)CC(c1ccc(O)cc1)C1(O)CCCCC1 (stereo unspecified) [Desvenlafaxine] | 84 ± 2.4 | 118 | 92.5 ± 18 | 80.5 | 90.1 ± 13 | 126 | 92.2 ± 9.2 | 79.9 ± 7.9 | 124 ± 7.7 |
| CC(C(=O)O)c1ccc(C(=O)c2cccs2)cc1 (stereo unspecified) [Suprofen] | 116 ± 29 | 133 | 97.9 ± 4 | 69.5 | 114 ± 7.9 | 125 | 102.3 ± 0.22 | 107 ± 3.9 | 100 ± 15 |
| O=C1CCc2ccc(OCCCCN3CCN(c4cccc(Cl)c4Cl)CC3)cc2N1 [Aripiprazole] | 105 ± 16 | 127 | 73.6 ± 6.5 | 82 | 73.33 ± 0.076 | 127 | 73.9 ± 8.9 | 104 ± 6.5 | 122 ± 3.3 |
